Sampled rows, rich in hits. Any-hit rate of the full collection: about 19%.
IL1B secr inh = inhibitors of inflammasome signaling (IL-1 beta secretion). THP-1 LPS/ATP IL-1B secretion, AlphaLISA, 16 h; hits give low values. activity change, % at 57.5 µM. 360,000 compounds, 4.7% hits; in the data active = activity change below about -50%; inconclusive = mostly about -30% to -49%
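Secreted IL-1B measured by AlphaLISA bead assay after 16 h compound exposure of THP-1 cells; compounds (final up to 57.5 uM) added 1 h before LPS (250 ng/mL) and ATP (1.25 mM) stimulation; lower signal means less secretion.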
HT1080 IDH1KD tx = kills HT-1080 cells with IDH1 knockdown; HT-1080 IDH1 knockdown viability, ATP luminescence, 48 h; Potency, µM (highest dose often 46.1 µM), usual class: cytotoxic; 360,000 compounds, 2% hits
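After a 2 h attachment period, IDH1KD HT-1080 cells took pin-transferred compound for 48 h at 37 °C; ATP-based luminescence after 10 min room-temperature reagent incubation reported viability.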
DT40 TDP1 CPT = growth inhibition of DT40 Tdp1-/-;hTDP1 cells with camptothecin (screen for TDP1 inhibitors); chicken DT40 Tdp1-/-;hTDP1 cells + 20 nM CPT, ATP luminescence, 48 h; Potency, µM (titrated, usually from 46.2 µM), hits mostly inhibitors; 420,000 compounds, 12% hits; AID 686979; note: nearly all actives have a fitted effect of over 55% in size
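Cell growth measured by CellTiter-Glo luminescence after a minimum 48 h, 37 C compound exposure with 20 nM CPT in Tdp1-knockout DT40 cells stably expressing hTDP1, seeded 400/well; qHTS titration format.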
TDP1 cell noCPT = qHTS for Inhibitors of human tyrosyl-DNA phosphodiesterase 1 (TDP1): qHTS in cells in absence of CPT | DT40 Tdp1-/- hTDP1 cells, no CPT, ATP luminescence, 48 h | Potency, µM (series often up to 46.2 µM), actives largely listed as inhibitors | 420,000 compounds, 15% hits | AID 686978, 2013; note: nearly all actives have a fitted effect of over 55% in size
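Stably hTDP1-transfected Tdp1-null chicken DT40 cells were treated with library compounds minus camptothecin and grown for at least 48 hr at 37 °C, after which cellular ATP was quantified by luminescence.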
HT1080-NT tox = kills 2HG-producing HT-1080-NT fibrosarcoma cells; HT-1080-NT fibrosarcoma viability, CellTiter-Glo ATP luminescence, 48 h; Potency, µM (top dose mostly 46.1 µM), actives largely listed as cytotoxic; 360,000 compounds, 1.6% hits; AID 686970;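 note: NT is the 2HG producing partner of a matched IDH1 knockdown line; nearly all actives have a fitted effect of over 55% in size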
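Viability of the 2HG-overproducing fibrosarcoma line after 48 hours of compound exposure at 37 degrees C was determined by luminescence with CellTiter-Glo, and concentration-effect curves were then fitted and categorized.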
Hits are given with their value; - = inactive; ? = inconclusive; . = no result shown. Unless noted, calls come from the whole dose curve; as a rule, active = well fitted curve in the direction sought with a large enough effect; inconclusive = small, poorly fitted or top-dose-only effect, or another doubt; inactive = no such curve, though single readings can be large; an effect the other way counts as inactive or inconclusive.

SMILES	IL1B secr inh	HT1080 IDH1KD tx	DT40 TDP1 CPT	TDP1 cell noCPT	HT1080-NT tox
Cc1cnc(SCC2CCCO2)nc1C1CCCN(C(=O)C2=NNC(=O)CC2)C1 (stereo not drawn)	.	.	-	-	.
CCNC(=O)C1(C)CCN(C(=O)CCc2ccccc2)C1 (stereo not drawn)	-	-	-	-	?
Cc1cc(NC(=O)CSc2ccc(Cl)cc2)no1	-	-	13µM	16.4µM	-
CCOc1ccccc1NC(=O)C(Cc1ccccc1)NS(=O)(=O)c1ccc2c(c1)oc(=O)n2C (stereo not drawn)	.	.	?	-	.
CC(=O)Nc1ccc(NC(=O)C(C)OC(=O)/C=C/c2cn(-c3ccccc3)nc2-c2cccnc2)cc1 (stereo not drawn)	?	?	?	21µM	?
N#Cc1ccc(COC(=O)c2ccc3c(c2)OCO3)cc1	-	-	-	-	-
COc1ccc(-n2ncc3c2CC(C)(C)CC3NC(=O)c2c(C)cc(=O)oc2C)cc1 (stereo not drawn)	-	-	26µM	?	-
COc1ccccc1NS(=O)(=O)c1cccc(NC(=O)Cc2cccs2)c1	-	-	?	25.9µM	-
Cc1cc(NC(=O)CSc2nccn2-c2cccc(C)c2C)no1	-	?	?	21µM	?
Nc1ccc2nn(-c3cccc4ccccc34)nc2c1	-	-	12µM	16µM	-
CC(/C=N/NC(=O)c1cc(-c2cccnc2)nc2c1c(C)nn2-c1ccccc1)=C\c1ccccc1	-	-	18µM	13µM	-
O=C(COC(=O)c1cc(=O)[nH]c2ccccc12)NCc1ccccc1	-	-	-	-	-
CCN(c1ccccc1)S(=O)(=O)c1ccc(Cl)c(NC(=O)CNC(C)c2ccccc2)c1 (stereo not drawn)	-	-	20.6µM	?	-
O=C(Cn1c(-c2cccs2)cc2ccccc21)NCCCN1CCN(c2cccc(Cl)c2)CC1	.	.	?	16µM	.
COc1ccc2cc(C(=O)C3CCCN(Cc4cnc(C)s4)C3)ccc2c1 (stereo not drawn)	-66	-	23µM	16µM	?
C=CCn1c(=NC(=O)C2COc3ccccc3O2)sc2cccc(OC)c21 (stereo not drawn)	-	-	?	23µM	-
COc1ccc2c(CC(=O)NCCN3C(=O)S/C(=C\c4cccnc4)C3=O)coc2c1	-	-	?	?	-
O=C(O)c1cc(O)ccc1NC(=O)C(c1ccccc1)c1ccccc1	-	-	-	-	-
O=C(c1ccc(Cl)cc1)c1c[nH]c(C(=O)NNc2cccc(Cl)n2)c1	-	?	-	?	23µM
COc1cc(NC(=O)CSc2nc3nc(C)c(Cc4ccccc4)c(C)n3n2)cc(OC)c1OC	.	.	21µM	21µM	.
O=C(Nc1nncs1)c1cc(-c2ccco2)nc2ccccc12	-	-	-	-	-
COc1ccc(CCNc2ncnc3[nH]ncc23)cc1OC	-	-	15µM	15µM	?
COc1ccc(NS(=O)(=O)c2cccc(C(=O)NNC(=O)c3ccc(Br)o3)c2)cc1	-	-	-	5.8µM	-
CC(=O)Nc1cc(NC(C)=O)cc(C(=O)OCC(=O)c2ccc3c(c2)OCO3)c1	-	-	-	-	-
COc1cccc(-c2c(-c3cc(OC)cc(OC)c3)n(C)c3ccc(-c4ccc5[nH]ccc5c4)cc23)c1	-	-	?	?	-
SMILES	IL1B secr inh	HT1080 IDH1KD tx	DT40 TDP1 CPT	TDP1 cell noCPT	HT1080-NT tox
CCOC(=O)c1ccc(N2C(=O)c3n[nH]c(-c4ccco4)c3C2c2cccc(OC)c2)cc1 (stereo not drawn)	.	.	23µM	18µM	.
CCOC(=O)N1CCN(C(=O)CSc2nnc(-c3cc(OC)ccc3OC)o2)CC1	-	-	14.6µM	20.6µM	-
O=C(Nc1cccc(C(=O)Nc2cccc(Br)c2)c1)c1ccccc1	-	-	23µM	?	-
COc1ccc(C2=CC(c3ccc(C)cc3)n3nnnc3N2)cc1 (stereo not drawn)	-	?	?	-	?
CCCc1cn(CC(C)n2c(=O)c3ccccc3n2Cc2cc(C(C)C)no2)nn1 (stereo not drawn)	-	-	-	-	-
CCc1nnc(NC(=O)c2ccc(-c3ccc(C(C)=O)cc3)o2)s1	?	-	-	-	-
COc1ccccc1NC(=O)Cc1coc2cc(C)ccc12	-	-	-	?	-
CCC(CC)C(=O)Nc1cccc(C(=O)Nc2nnc(C)s2)c1	-	-	-	?	-
Cn1c(=O)n(C)c2cc(S(=O)(=O)Nc3ccccc3)ccc21	-	-	-	?	-
Cc1cc(C)n(-c2nnc3n2N=C(c2ccccc2)CS3)n1	-	-	-	-	-
Cc1cccc(CSc2nc(N)c(C#N)c(-c3cccs3)c2C#N)c1	-54	-	?	?	-
CCO[C@@H]1OC(C(=O)N2CCN(Cc3ccccc3)CC2)=C[C@H](c2ccc(Br)cc2)[C@H]1CCCO	-	-	?	23µM	-
S=C(c1ccc(OCc2ccccc2)cc1)N1CCCC1	-	-	18.4µM	?	-
c1coc(CNc2nc[n+]3c4c2ncn4CC3)c1	.	-	-	-	-
CC(C)c1cc(NC(=O)CCl)on1	-79	26µM	13µM	9.2µM	18µM
Cc1cnc(SCc2ccccn2)nc1C1CCCN(C(=O)c2noc3c2CCCC3)C1 (stereo not drawn)	.	.	10µM	15µM	.
OCCN(CCO)c1ncnc2c1cnn2-c1ccc(F)cc1	.	.	-	-	.
COc1ccc(Cl)cc1NC(=O)CN(C)C(=O)C1COc2ccccc2O1 (stereo not drawn)	-	-	-	-	-
CC(=O)NC1=NN(C(C)=O)C(C)(c2ccccc2)S1 (stereo not drawn)	-	7.1µM	5.8µM	5.8µM	2µM
CN(C)C(CNC(=O)c1cccc(S(=O)(=O)NCc2ccccc2)c1)c1ccccc1 (stereo not drawn)	-	-	?	?	-
CCN(C(=O)c1ccc(C(=O)N(CC)c2ccccc2C)cc1)c1ccccc1C	.	.	?	16µM	.
Cc1ccc(-n2c(SCc3nc(-c4ccccc4C)no3)nnc2-c2ccncc2)cc1C	.	.	23µM	21µM	.
Cc1ccc(C)c(OCCC(=O)NCCc2ccc(Cl)cc2)c1	-	-	-	?	-
COc1ccc(NC(=S)NC(NC(C)=O)C(Cl)(Cl)Cl)c([N+](=O)[O-])c1 (stereo not drawn)	-54	-	-	-	-
CCCc1nc(NCc2ccccn2)c2nnn(Cc3ccccc3F)c2n1	-	-	?	?	-
Cc1cc(NC(=O)CS(=O)(=O)c2cn(Cc3cccc(C(F)(F)F)c3)c3ccccc23)no1	-	-	?	21µM	-
CC(C)CCNC(=O)c1cnn2c(C(F)(F)F)cc(-c3ccco3)nc12	-	?	11µM	32µM	-
O=C1C2C3C=CC(CC3)C2C(=O)N1c1ccc(Br)cc1 (stereo not drawn)	-	-	-	-	-
